In all, about 52,000 compounds went through this assay and about 4,300 (8.3%) were called active. Cut-off read from the data, not from the text of the source: active = survival mostly below about 52% (no sharp cut-off); inactive = mostly above about 56%. Shown is part of a subset that was picked to be rich in actives.

This test relates to DeltatarO mutant. Briefly: growth inhibition of S. aureus wild type versus tarO mutant, primary screen, teichoic acid synthesis inhibitors, RN4220, OD600 (AID 463173). The settings on record: OD600, 18 h, stronger effect = lower value, screened at 18.75 µg/mL (by protocol).
For `CCOC(=O)c1c(C)c(-c2ccccc2)n(CC(=O)Nc2ccc(OCC)cc2)c1C`, the survival was 73% (inactive).
The figure for `COC(=O)C1=CNC=C(C(=O)OC)C1c1ccc(Cl)cc1` is 88% (inactive).
With `Cc1cc(C)cc(Nc2nc3ccccc3nc2-n2nc(C)cc2C)c1`, the survival was 23% (active).
The figure for `COc1ccc(N2CCN(C(=O)c3cc(-c4ccc(C)c(F)c4)on3)CC2)cc1` is 92% (inactive).
For `CCOC(=O)c1ccc(NC(=O)c2ccc(-c3cccc(Cl)c3C)o2)cc1` the value was 37% (active); for `Cc1cc(C)nc(NC(N)=NC2CCCCC2)n1`, 87% (inactive); for `COc1ccc(NC(=O)CS(=O)CC(=O)NC2CCCc3ccccc32)cc1` (stereo unspecified), 60% (inactive).
For `O=C(CCn1cccn1)Nc1ccc(Br)cc1F` the value was 93% (inactive); for `Cc1ccc(-c2cn3c(n2)sc2cc(C(=O)NCCCN4CCCCCC4)ccc23)cc1`, -4% (active); for `Cc1ccc(-n2ncc(C(=O)NCc3ccccc3C)c2-n2cccc2)cc1`, 74% (inactive).
For the molecule `COc1ccc(C(=O)Nc2ccc(NC(=O)c3cccs3)cc2)cc1OC`, the survival was 72% (inactive).
The figure for `CCOCN(C(=O)Cn1c(COC)nc2ccccc21)c1c(C)cccc1CC` is 95% (inactive); for `CCc1ccccc1NC(=O)N1CCN(C(=O)c2nsc3ccccc23)CC1` it is 17% (active); for `Cc1ccc2c(c1)N(CC(=O)OCC(=O)NCc1ccccc1)C(=O)CO2` it is 81% (inactive).
For `COc1ccc(NC(=O)c2sc3nc(-c4cc5cccc(OC)c5oc4=O)[nH]c(=O)c3c2C)cc1` the value was 46% (inactive); for `COc1ccc(Br)cc1C(=O)Nc1cccc2ccc(C)nc12`, 73% (inactive); for `CCSc1ncc(Cl)c(C(=O)Nc2sc3c(c2C(=O)NC)CCCC3)n1`, 82% (inactive).
For `Cc1ccc(Cn2c(CNS(=O)(=O)c3ccc(F)c(Cl)c3)nc3cccnc32)cc1` the value was 126% (inactive); for `CCCc1cnc2c(c1SCc1ccc(C(F)(F)F)cc1)c(=O)n(C)c(=O)n2C`, 54% (inactive); for `CCc1ccc(OCc2nc(-c3ccc(-n4cccc4)cc3)no2)cc1`, 82% (inactive).
Consider `Cc1nn(C)c2c1c(-c1ccccc1)cc(=O)n2Cc1ccccc1F`, for which the survival was 109% (inactive).
The figure for `CN1CCN(c2ncc3c(n2)CCN(Cc2ccccc2Cl)C3)CC1` is 79% (inactive); for `COc1cccc(-c2nc(CSCC(=O)NCCc3ccc(Cl)cc3)c(C)o2)c1` it is -4% (active).
The figure for `CCS(=O)(=O)N1CCc2cc(C(=O)Nc3ccc(OC)cc3OC)ccc21` is 44% (active); for `O=C(Nc1ccc(F)cc1F)N1CCN(c2ccc(Cl)c(Cl)c2)CC1` it is 48% (active); for `CC(C)N(C(=O)CSc1nnc(CSc2ncccn2)n1C)C(C)C` it is 58% (inactive).
For `CCOC(=O)c1cc(-c2ccc(F)cc2)n(CC(=O)NCc2ccc(OC)cc2)c1C` the value was 75% (inactive); for `Cc1cccc(C)c1NC(=O)C1CCN(S(=O)(=O)c2cccc3nsnc23)CC1`, 89% (inactive).
Regarding `CCOc1ccc(-c2c(C)nn3c(C)c(C(=O)Nc4cccc(Cl)c4C)cnc23)cc1OCC`, the survival was 76% (inactive).
For `CCOC(=O)c1c(C)[nH]c(CCC(=O)NCc2cccc(C)c2)c1C` the value was 70% (inactive); for `O=C(NCc1ccco1)C(Sc1ccccc1)c1ccccc1` (stereo unspecified), 101% (inactive); for `CCc1ccc2[nH]c(=O)c(CNC3CCCC3)cc2c1`, 86% (inactive).
For `Cc1ccc2c(c1)c1c(c(=O)n(Cc3ccccc3)c(=O)n1Cc1cccc(F)c1)n2C` the value was 89% (inactive); for `CCCC(=O)Nc1nnc(SCc2cc(=O)n3ccccc3n2)s1`, 87% (inactive); for `O=C(C1CCC(Cn2c(=O)c3sccc3n(Cc3cccc(F)c3)c2=O)CC1)N1CCCCC1` (stereo unspecified), 92% (inactive).
With `CC(=O)Nc1c(C)nn(-c2ccccc2)c1N1CCC(C(=O)NCc2cccc(F)c2)CC1`, the survival was 6% (active).
Consider `CCCOC(=O)c1ccc(Nc2c(C(=O)OCC)cnc3c(C)cc(Cl)cc23)cc1`, for which the survival is 11% (active).
For `CCCCc1nn2c(=O)cc(COC(=O)c3ccccc3NC(=O)C3CCCCC3)nc2s1` the value was 71% (inactive); for `O=C(Nc1ccc(O)c(-c2nc3ccccc3o2)c1)c1ccco1`, 71% (inactive); for `CCOc1ccc(NC(=O)c2cc(S(=O)(=O)N3CCOCC3)ccc2F)cc1`, 89% (inactive).
`CCc1cccc(C)c1NC(=O)Cn1c(=O)cc(C(F)(F)F)c2c(C)nn(C)c21`: the survival is 85% (inactive).
For `CC1(C)C(=O)N(CC(=O)Nc2cccc(F)c2)c2ccc(S(=O)(=O)N3CCCCC3)cc21` the value was 81% (inactive); for `Cc1ccccc1Nc1c(-c2c[nH]c3ccccc23)nc2cccc(C)n12`, 144% (inactive); for `CCOc1ccc(CCNC(=O)c2cccc(-n3c(C)nc4cccnc43)c2)cc1`, 90% (inactive).
For `COc1ccccc1-c1nnc(SCC(=O)c2ccc(Cl)cc2)n1-c1ccccc1` the value was 1% (active); for `CCc1ccc2[nH]c(=O)c(C(c3nnnn3C(C)(C)C)N3CCc4ccccc43)cc2c1` (stereo unspecified), 96% (inactive).
The figure for `COc1ccc(C(=O)c2cnc3ccc(C)cc3c2S(=O)(=O)c2ccccc2)cc1` is 69% (inactive); for `COc1ccc(C(=O)NNc2ncnc3c2cnn3-c2ccc(C)cc2C)cc1` it is 0% (active); for `CC(C)COc1ccc(C(=O)Nc2onc3c2CCCC3)cc1` it is 103% (inactive).
`CCOc1ccc(CCNC(=O)CS(=O)(=O)Cc2nc(-c3ccc(OC)cc3)oc2C)cc1`: the survival is 83% (inactive).
The figure for `Clc1ccc(-c2ccc(CNCCSc3nnnn3-c3ccccc3)o2)cc1` is 52% (inactive); for `CCOC(=O)c1cccc(NC(=O)CCS(=O)(=O)c2ccc(Br)s2)c1` it is 71% (inactive).
The figure for `COc1cc2c(cc1NC(=O)COc1cc(C)ccc1C)oc1ccccc12` is 79% (inactive); for `O=C1Nc2ccccc2N(O)N1c1ccccc1Cl` it is 90% (inactive); for `Cc1ccccc1Cn1c(=O)n(CCCCC(=O)NCCc2ccccc2)c(=O)c2ccccc21` it is 83% (inactive).
For `CCCCN(C)CC(O)Cn1cc(/C=C/C(=O)c2ccc(OC)c(OC)c2)c2ccccc21` (stereo unspecified) the value was 67% (inactive).
